Here are results for eleven molecules from PubChem BioAssay.

The inhibition is the change of the read-out against control, counted positive when it falls.

For some of these results: Potency and affinity values are given separately. The list shows a part of the results. Active and inactive are the calls of the source.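 How the source made its calls, unless noted: active means calcium signal cut by more than 3 SD below the full-agonist control yet still positive, in both repeats and the earlier primary screen; inactive means the rest.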

Test [1] deals with TRPC4 beta (transient receptor potential cation channel C4), mouse. The experiment in a line: TRPC4 cation channel opening, retest – cell-based, Fluo4 calcium, HEK293 TRPC4beta/mu-opioid, duplicates, 10 µM, confirmation (AID 2426;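 active means fluorescence ratio normalized to control raised more than 50% in primary screen plus both repeat runs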;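 further: percent rise of integrated ratio over buffer wells lacking compound which define 0%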). The conditions noted are these: Fluo4 calcium fluorescence, at 10 µM; active compounds read high.
The test system of test [2] is transient receptor potential cation channel C4 beta (TRPC4), mouse. In words: TRPC4 cation channel opening, second retest – cell-based, second round, Fluo4, HEK293 TRPC4beta/mu-opioid, 1 µM, confirmation (AID 2461;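 active means primary screen active and over 50% activation in each of two duplicate runs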;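 on activation: 0% = wells without test compound as baseline of integrated fluorescence ratio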). The conditions noted are these: Fluo4 calcium fluorescence, at 1 µM; active compounds read high.
In test [3] the test system is TRPC4 (transient receptor potential cation channel C4 beta), mouse. In words: potentiation of DAMGO EC20 TRPC4 response – cell-based, second round, Fluo-4, HEK293 TRPC4beta/mu-opioid, 1 µM, confirmation (AID 2554;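 active means primary screen hit whose fluorescence ratio, in both repeats, exceeds the weak agonist control mean by 3 SD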). The conditions noted are these: DAMGO EC20, Fluo-4 calcium flux, at 1 µM; active compounds read high. For orientation: A change in cytosolic calcium serves as a functional read-out for many receptors and channels.

Test [4] has as its system TRPC4 beta (transient receptor potential cation channel C4), mouse. In words: potentiation of DAMGO EC20 TRPC4 response – cell-based, Fluo-4, HEK293 TRPC4beta/mu-opioid, confirmation (AID 2555;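 active means primary screen hit whose calcium fluorescence ratio, in both repeats, exceeds the weak agonist control mean by 3 SD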). Conditions: DAMGO EC20, Fluo-4 calcium flux, at 10 µM; active compounds read high.
Test [5] has as its target Short transient receptor potential channel 4 (Mus musculus) (UniProt Q9QUQ5). The experiment in a line: blockers of DAMGO-evoked TRPC4 calcium flux – cell-based, Fluo4, HEK293 TRPC4beta/mu-opioid, confirmation (AID 2636). Conditions: at 10 µM; active compounds read high.
The target is the same in test [6]. The experiment in a line: blockers of DAMGO-evoked TRPC4 calcium flux – cell-based, second round, Fluo4, HEK293 TRPC4beta/mu-opioid, 1 µM, confirmation (AID 2637;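 active means calcium signal ratio cut to more than 3 SD under the fully stimulated control mean yet still positive, in both repeats and the primary screen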;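 on inhibition: percent of integrated ratio relative to wells lacking test compound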). The conditions noted are these: at 1 µM; active compounds read high.
For test [7] the target is unchanged. In words: potentiation of DAMGO-evoked TRPC4 calcium signal – cell-based, HEK293 TRPC4/mu-opioid, Fluo-4 calcium, EC20 DAMGO, dose response (AID 434941;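 active means earlier screen potentiator hit that boosts the TRPC4 ion channel at some dose, with a dose response; inactive means no potentiation, no dose response, or not a prior hit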;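 further: calcium entry triggered by an EC20 dose of DAMGO at the co-expressed mu-opioid receptor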).
For test [8] the target is unchanged. In words: block of DAMGO-driven TRPC4 calcium entry – cell-based, HEK293 TRPC4/mu-opioid, Fluo-4 calcium, dose response (AID 434942;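 active means primary screen inhibitor hit that blocks the TRPC4 channel at some tested dose, yielding a dose curve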).
Test [9] concerns the target Short transient receptor potential channel 6 (Mus musculus) (UniProt Q61143). The experiment in a line: TRPC6 blockade by TRPC4 inhibitor hits – cell-based, HEK293, membrane potential dye, duplicate, selectivity assay for TRPC4 inhibitor project, confirmation (AID 434948;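 active means active in primary screen and both duplicates, each dropping signal beyond three positive-control SD with fluorescence still positive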). Conditions: HEK293 TRPC6, membrane potential dye fluorescence, at 10 µM; inhibition: active compounds read high, stimulated with maximal-effect acetylcholine unless noted; outcome: stimulated with maximal-effect acetylcholine unless noted.

Test [10] shares this target. The experiment in a line: TRPC6 opening by TRPC4 activator hits – cell-based, HEK293, membrane potential dye, duplicate, selectivity assay for TRPC4 activator project, confirmation (AID 434950;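 active means membrane potential signal rise above negative control mean plus 3 SD in both duplicates, also active in the earlier TRPC4 screen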;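 on activation: 0% = buffer only wells and 100% = acetylcholine maximal-effect wells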). The conditions noted are these: HEK293 TRPC6, membrane potential fluorescence, at 10 µM; activation: active compounds read high; outcome: activation.
Test [11] shares this target. In words: positive modulators of mouse TRPC6 channel – HEK293 cells, membrane potential dye, duplicate, selectivity assay for TRPC4 potentiator project, confirmation (AID 434952;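 active means compound raising the membrane signal above positive-control mean plus 3 SD in both repeats, and a primary screen hit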). The conditions noted are these: HEK293 TRPC6, membrane potential dye fluorescence, at 10 µM; maximal acetylcholine added after compound unless noted.
Test [12] addresses Short transient receptor potential channel 4 (Mus musculus) (UniProt Q9QUQ5). The experiment in a line: calcium flux activators in TRPC4/5HT1a cells, counter-screen for TRPC4 activator project, cell-based, second counter screen, HEK293 TRPC4/5HT1a, Fluo-4 (AID 434977;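 active means calcium signal rise above buffer-control mean plus 5 SD in both duplicates, and also a hit in the primary screen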;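 on activation: plate controls were assay buffer for no effect and maximal serotonin response for full effect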). Conditions: Fluo-4 calcium flux, at 10 µM; active compounds read high.
Test [13] in a line: serotonin-gated TRPC4 signal block – cell-based, second counter screen, HEK293 TRPC4/5HT1a, Fluo-4, counter-screen for TRPC4 inhibitor project, confirmation (AID 434978;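 active means primary screen active whose calcium signal fell more than 3 SD beyond the full-serotonin control mean in both duplicate plates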;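 further: serotonin given first at submaximal then at maximal dose after compound preincubation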). The conditions noted are these: Fluo-4 calcium flux, at 10 µM; inhibition: active compounds read high, serotonin added to trigger calcium flux unless noted; outcome: serotonin added to trigger calcium flux unless noted.

Test [14] concerns TRPC4 (mouse), co-expressed with 5HT1a in HEK293. In words: enhancement of serotonin-evoked TRPC4 response – cell-based, second counter screen, HEK293 TRPC4/5HT1a, Fluo-4, counter-screen for TRPC4 potentiator project, confirmation (AID 434979;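 active means signal rise over 3 SD above mean of control wells given weak agonist, in both repeats and first screen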). The conditions noted are these: Fluo-4 calcium flux, at 10 µM; outcome: serotonin added at its EC20 dose unless noted; potentiation: active compounds read high, serotonin added at its EC20 dose unless noted.

A short description of test [15]: nonspecific calcium rise without TRPC4 – cell-based, HEK293 mu-opioid receptor line, counter-screen for TRPC4 activator project, confirmation (AID 449723;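 active means hit in primary screen, with calcium signal over 5 SD above buffer well mean in both duplicates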;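 further: counter screen cells carry the mu-opioid receptor alone and lack TRPC4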). Conditions: HEK293 mu-opioid cells, Fluo-4 calcium fluorescence, at 10 µM; active compounds read high. On the technique in general: A counterscreen serves to expose hits that act by an unwanted route or on another target.

Test [16] in a line: nonspecific potentiation of DAMGO calcium response – cell-based, HEK293 mu-opioid receptor line, counter-screen for TRPC4 allosteric potentiator project, confirmation (AID 449724;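 active means calcium signal rise more than 3 SD above the low-dose agonist control mean, in both duplicate plates and the primary screen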;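 further: HEK293 cells carrying mu-opioid receptor only with no TRPC4 channel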). The conditions noted are these: HEK293 mu-opioid receptor cells, Fluo-4 calcium flux, at 10 µM; compound added before EC20 DAMGO stimulus unless noted.
Test [17] can be described thus: nonspecific voltage dye response without TRPC6 – cell-based, parental HEK293, counter-screen for TRPC6 modulator project, confirmation (AID 488924;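 active means membrane potential signal moves up or down beyond 5 SD from buffer-only wells, on both duplicate plates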). The conditions noted are these: parental HEK293, membrane potential dye fluorescence; at 10 µM.
Test [18] in a line: membrane potential response modulators in host HEK293 cells – cell-based, second counter-screen, parental HEK293, membrane potential dye, counter-screen for TRPC6 modulator project, confirmation (AID 488926;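 active means membrane potential signal drops by more than 5 SD from the mean control signal, in both duplicate plates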;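 further: plate controls were acetylcholine ECmax control wells for no effect and buffer only wells for full effect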). Conditions: parental HEK293, membrane potential dye fluorescence, at 10 µM, after compound, maximal acetylcholine stimulation; active compounds read high.
Test [19] deals with Transient receptor potential cation channel subfamily C member 4 (mouse). In words: off-target membrane potential effects via mouse TRPC4 – cell-based, HEK293 TRPC4/mu-opioid, membrane potential dye, selectivity assay for TRPC6 modulator project, confirmation (AID 488927;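 active means membrane potential signal moved up or down beyond 5 SD of buffer control wells, in both duplicate plates, actives on both sides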). The conditions noted are these: membrane potential fluorescence, at 10 µM.
Test [20] relates to TRPC4 (transient receptor potential cation channel C4), mouse. The experiment in a line: DAMGO-evoked mouse TRPC4 response blockade – cell-based, second screen, HEK293 TRPC4/mu-opioid, membrane potential dye, selectivity assay for TRPC6 modulator project, confirmation (AID 488928;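 active means drop in membrane potential signal beyond 5 SD of the control wells in both duplicate plates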;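 further: TRPC4 counter screen for TRPC6 hits run under conditions tuned for TRPC6 not TRPC4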). The conditions noted are these: membrane potential dye fluorescence, at 10 µM, stimulated with maximal-effect DAMGO; active compounds read high.

For test [21], the target named is Short transient receptor potential channel 6 (Mus musculus) (UniProt Q61143). The experiment in a line: blockers of TRPC6 cation channel activity – HEK293 cells, membrane potential dye, duplicate, confirmation (AID 488960;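 active means fluorescence ratio falls more than 5 SD below the full-stimulation control mean, in both duplicate runs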;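 further: integrated fluorescence ratio of peak minus minimum over baseline after agonist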). Conditions: ACh-evoked depolarization, at 10 µM; active compounds read high.
Test [22] has the same target. The experiment in a line: mouse TRPC6 channel activators, confirmation, HEK293 cells, membrane potential dye, duplicate (AID 488961;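 active means ratio signal rise beyond 5 SD above unstimulated control wells' mean, seen in both duplicate runs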). The conditions noted are these: HEK293-TRPC6 membrane potential dye fluorescence, FDSS; at 10 µM.
A short description of test [23]: nonspecific flux increase, KCNQ1-free cells – parental CHO cells, counter-screen for KCNQ1 potentiator project (AID 493006;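 active means duplicate-averaged activation above buffer control mean plus 5 SD of those controls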;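 on activation: fluorescence ratio of max minus min over baseline after K+ and Tl+ depolarization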). The conditions noted are these: parental CHO-K1 cells, FluxOR thallium flux, at 10 µM; active compounds read high.
Test [24] deals with Potassium voltage-gated channel subfamily KQT member 1 (Homo sapiens) (UniProt P51787). The experiment in a line: enhancement of KCNQ1 channel thallium flux – FluxOR thallium flux, CHO cells, duplicates, confirmation (AID 493007;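 active means potentiation averaged over duplicate wells exceeding buffer-only control mean by more than 3 SD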;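 on outcome: cells depolarized by a potassium plus thallium sulfate stimulus after compound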;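 on potentiation: 0% = buffer-only wells and 100% = R-L3 activator control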). Conditions: KCNQ1 cell line, FluxOR thallium flux fluorescence, at 10 µM; active compounds read high, % of reference activator effect, buffer zero.
Test [25] deals with Potassium voltage-gated channel subfamily KQT member 2 (Rattus norvegicus) (UniProt O88943). The experiment in a line: KCNQ2 thallium flux enhancement – KCNQ2-CHO-K1 cells, selectivity assay for KCNQ1 potentiator project (AID 493009;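 active means mean duplicate potentiation above the buffer control mean plus 5 SD of buffer wells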;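 further: assay conditions were tuned for KCNQ1 rather than KCNQ2 modulators; signal is max minus min fluorescence divided by baseline after thallium stimulus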). Conditions: FluxOR thallium flux fluorescence, at 10 µM; active compounds read high, scaled: buffer 0, activator control 100.
Test [26] addresses Potassium voltage-gated channel subfamily KQT member 1 (Homo sapiens) (UniProt P51787). The experiment in a line: KCNQ1 activators by electrophysiology – IonWorks patch clamp, KCNQ1-CHO cells, orthogonal assay for KCNQ1 potentiator project, confirmation (AID 493184;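 active means current rise at least 3 SD above the untreated control mean in each of two repeat wells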). The conditions noted are these: automated patch clamp current, at 10 µM.

Potassium voltage-gated channel subfamily KQT member 2 (Rattus norvegicus), sequence (O88943 whole entry, looked up): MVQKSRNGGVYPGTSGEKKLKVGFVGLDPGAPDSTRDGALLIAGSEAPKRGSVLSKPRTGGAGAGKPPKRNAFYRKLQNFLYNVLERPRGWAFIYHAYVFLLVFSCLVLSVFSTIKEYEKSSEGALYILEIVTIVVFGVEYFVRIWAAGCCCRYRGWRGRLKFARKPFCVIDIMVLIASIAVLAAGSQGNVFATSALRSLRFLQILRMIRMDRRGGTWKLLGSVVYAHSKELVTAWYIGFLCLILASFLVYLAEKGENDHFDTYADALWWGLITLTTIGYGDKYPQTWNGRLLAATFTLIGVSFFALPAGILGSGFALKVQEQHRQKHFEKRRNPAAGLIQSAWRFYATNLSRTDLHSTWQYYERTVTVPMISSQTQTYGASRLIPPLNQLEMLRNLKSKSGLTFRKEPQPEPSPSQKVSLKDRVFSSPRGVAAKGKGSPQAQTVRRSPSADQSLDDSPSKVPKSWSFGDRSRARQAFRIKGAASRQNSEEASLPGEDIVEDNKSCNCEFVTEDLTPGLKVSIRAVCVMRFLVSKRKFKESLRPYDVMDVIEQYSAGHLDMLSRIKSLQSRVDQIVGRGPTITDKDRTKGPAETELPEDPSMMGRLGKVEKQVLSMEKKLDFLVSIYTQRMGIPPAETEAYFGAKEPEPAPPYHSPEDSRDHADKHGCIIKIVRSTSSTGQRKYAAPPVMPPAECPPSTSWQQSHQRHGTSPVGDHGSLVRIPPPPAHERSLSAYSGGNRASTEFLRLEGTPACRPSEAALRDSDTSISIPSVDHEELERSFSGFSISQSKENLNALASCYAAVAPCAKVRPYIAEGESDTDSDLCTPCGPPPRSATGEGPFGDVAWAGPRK
Short transient receptor potential channel 6 (Mus musculus), sequence (Q61143 whole entry, looked up): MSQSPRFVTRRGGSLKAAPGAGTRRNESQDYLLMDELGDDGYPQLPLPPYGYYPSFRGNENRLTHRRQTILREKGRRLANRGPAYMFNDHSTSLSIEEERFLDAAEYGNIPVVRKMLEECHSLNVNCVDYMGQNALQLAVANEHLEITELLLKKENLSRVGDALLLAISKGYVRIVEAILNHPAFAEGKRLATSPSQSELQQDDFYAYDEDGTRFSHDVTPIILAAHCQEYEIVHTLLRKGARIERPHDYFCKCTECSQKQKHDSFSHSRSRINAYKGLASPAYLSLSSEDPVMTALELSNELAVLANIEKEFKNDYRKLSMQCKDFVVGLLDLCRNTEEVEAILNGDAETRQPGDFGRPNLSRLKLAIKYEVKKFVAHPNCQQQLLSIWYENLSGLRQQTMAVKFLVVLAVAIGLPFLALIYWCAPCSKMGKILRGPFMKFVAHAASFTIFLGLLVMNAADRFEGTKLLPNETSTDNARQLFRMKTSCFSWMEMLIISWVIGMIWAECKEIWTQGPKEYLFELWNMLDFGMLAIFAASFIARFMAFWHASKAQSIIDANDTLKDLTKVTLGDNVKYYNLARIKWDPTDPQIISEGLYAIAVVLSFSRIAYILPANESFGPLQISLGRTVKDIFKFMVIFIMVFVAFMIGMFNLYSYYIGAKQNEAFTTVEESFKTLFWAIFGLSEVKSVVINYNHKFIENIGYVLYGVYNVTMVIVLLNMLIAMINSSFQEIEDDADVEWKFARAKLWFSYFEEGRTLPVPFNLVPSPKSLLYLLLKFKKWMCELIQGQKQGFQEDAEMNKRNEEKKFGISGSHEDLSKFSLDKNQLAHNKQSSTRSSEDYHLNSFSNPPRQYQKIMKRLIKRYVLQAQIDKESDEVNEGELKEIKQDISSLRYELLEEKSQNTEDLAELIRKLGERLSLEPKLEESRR
Short transient receptor potential channel 4 (Mus musculus), sequence (Q9QUQ5 whole entry, looked up): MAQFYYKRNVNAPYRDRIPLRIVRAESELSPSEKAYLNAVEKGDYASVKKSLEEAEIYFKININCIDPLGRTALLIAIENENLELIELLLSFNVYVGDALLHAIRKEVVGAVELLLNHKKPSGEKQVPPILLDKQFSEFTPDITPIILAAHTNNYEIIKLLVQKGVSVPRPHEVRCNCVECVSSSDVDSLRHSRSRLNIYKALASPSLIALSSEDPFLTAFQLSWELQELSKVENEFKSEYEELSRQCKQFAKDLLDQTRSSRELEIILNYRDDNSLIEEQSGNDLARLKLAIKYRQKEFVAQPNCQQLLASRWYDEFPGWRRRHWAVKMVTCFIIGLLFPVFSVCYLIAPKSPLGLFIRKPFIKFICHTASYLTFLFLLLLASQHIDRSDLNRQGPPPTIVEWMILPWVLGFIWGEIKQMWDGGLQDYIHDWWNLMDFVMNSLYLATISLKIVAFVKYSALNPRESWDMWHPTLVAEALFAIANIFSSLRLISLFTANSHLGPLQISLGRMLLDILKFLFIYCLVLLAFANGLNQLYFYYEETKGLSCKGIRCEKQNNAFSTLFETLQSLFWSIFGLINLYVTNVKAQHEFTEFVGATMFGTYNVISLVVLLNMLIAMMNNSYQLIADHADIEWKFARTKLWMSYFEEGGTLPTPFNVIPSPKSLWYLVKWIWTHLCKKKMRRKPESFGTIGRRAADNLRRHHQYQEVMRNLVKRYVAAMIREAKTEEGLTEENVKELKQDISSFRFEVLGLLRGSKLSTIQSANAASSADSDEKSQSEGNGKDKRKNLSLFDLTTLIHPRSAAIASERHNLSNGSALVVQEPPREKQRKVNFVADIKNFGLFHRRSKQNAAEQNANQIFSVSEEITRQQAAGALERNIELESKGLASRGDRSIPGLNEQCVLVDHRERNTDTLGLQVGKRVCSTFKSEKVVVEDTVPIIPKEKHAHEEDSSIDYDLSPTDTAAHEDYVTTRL
Potassium voltage-gated channel subfamily KQT member 1 (Homo sapiens), sequence (P51787 whole entry, looked up): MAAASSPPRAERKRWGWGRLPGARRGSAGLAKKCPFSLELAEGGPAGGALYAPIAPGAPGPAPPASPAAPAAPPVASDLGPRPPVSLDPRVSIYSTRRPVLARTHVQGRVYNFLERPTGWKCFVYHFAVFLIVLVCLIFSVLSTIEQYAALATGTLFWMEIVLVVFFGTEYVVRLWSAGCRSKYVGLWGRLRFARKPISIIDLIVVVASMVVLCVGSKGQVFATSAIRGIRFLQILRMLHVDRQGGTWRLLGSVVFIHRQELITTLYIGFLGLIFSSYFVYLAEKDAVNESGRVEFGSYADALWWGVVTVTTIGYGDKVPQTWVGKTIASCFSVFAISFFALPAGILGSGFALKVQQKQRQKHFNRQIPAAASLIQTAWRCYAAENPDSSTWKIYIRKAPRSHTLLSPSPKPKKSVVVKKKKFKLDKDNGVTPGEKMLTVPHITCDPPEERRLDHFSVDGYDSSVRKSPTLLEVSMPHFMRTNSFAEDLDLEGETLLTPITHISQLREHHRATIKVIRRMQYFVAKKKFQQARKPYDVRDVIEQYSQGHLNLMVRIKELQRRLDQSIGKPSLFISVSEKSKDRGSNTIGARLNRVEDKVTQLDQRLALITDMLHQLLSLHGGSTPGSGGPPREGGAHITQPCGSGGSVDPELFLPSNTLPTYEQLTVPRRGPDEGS

With `NC(N)=N/N=C/c1ccc(N(c2ccccc2)c2ccccc2)cc1`, the activation in test [1] is 60% (active); in test [12], 48.2% (active); in test [15], 20.3% (active). For the same molecule, the result in test [2], in test [3], in test [4], in [5], in test [6] and in [7] was inactive. In addition, the outcome in test [8], in test [9], in test [10], in test [11], in test [13] and in test [14] was inactive. Further, the outcome in test [16] was inactive.
Regarding `CC1=CC(=Cc2sc3ccccc3[n+]2C)C=C(C)O1`, the outcome in [17], in test [19], in test [20] and in [22] was inactive. Also, the inhibition was 131% (active) in test [18] and 73% (active) in test [21].
`C=C(C)[C@@]12OC3(c4ccccc4)O[C@@H]1C1[C@@H]4O[C@]4(CO)[C@@H](O)[C@]4(O)C(=O)C(C)=C[C@H]4[C@@]1(O3)[C@H](C)[C@H]2OC(=O)/C=C/C=C/c1ccccc1` (stereo not given in full): the result in test [23], in test [24], in [25] and in test [26] was inactive.
As to `CNC(=O)NC(O)C(Cl)(Cl)Cl` (stereo not given), the outcome in test [23], in [24], in [25] and in test [26] was inactive.
Take `CCOc1cc(CNCCc2c[nH]c3ccccc23)cc(Cl)c1OC`: the activation in test [1] is 129% (active); in test [12], 65.6% (active). Further, the outcome in test [2], in test [3], in test [4], in test [5], in test [6] and in [7] was inactive. Moreover, the result in [8], in test [9], in test [10], in [11], in test [13] and in test [14] was inactive. The result in test [15] and in test [16] was inactive.
On to `O=[N+]([O-])c1cc2c(cc1CNCCc1ccc3c(c1)OCO3)OCO2`, for which the activation in test [1] was 62% (active). In addition, the result in [2], in test [3], in test [4], in test [7], in [10] and in test [12] was inactive. In test [15], the result was inactive. Moreover, the inhibition in test [5] was 91% (active); in test [6], 39% (active). Besides, the outcome in [9], in test [11], in [13], in [14] and in test [16] was “inactive [setting not given]” in each case.
Consider `CC1CN(c2ccc([N+](=O)[O-])c3cccnc23)CC(C)N1` (stereo not given), for which the activation in [1] is 108% (active); in test [2] it was 81% (active); in [12], 35.7% (active). Also, the result in test [3], in test [4], in test [5], in test [6], in test [7] and in [8] was inactive. Also, the call in test [9], in [10], in [11], in test [13], in test [14] and in test [15] was inactive. Besides, the result in test [16] was inactive.
In the case of `COc1ccc(CCNCc2ccc(SC)cc2)cc1`, the activation in [1] was 122% (active); in test [10], 65.5% (active); in [12], 21.7% (active). The result in test [2], in [3], in [4], in [5], in test [6] and in [7] was inactive. Also, the result in [8] and in test [15] was inactive. Besides, the outcome in test [9], in test [11], in [13], in [14] and in test [16] was “inactive [setting not given]” throughout.
As for `O=C(CCCN1CCC2(CC1)C(=O)NCN2c1ccccc1)c1ccc(F)cc1`, the activation is 193% (active) in [1]; 39.5% (active) in test [10]; 86.7% (active) in test [12]; 48% (active) in [15]; 336% (active) in [23]. Further, the result in test [2], in test [3], in test [4], in test [5], in [6] and in test [7] was inactive. Also, the result in [8], in test [9], in test [11], in test [13], in [14] and in test [16] was inactive. Also, the outcome in [26] was inactive. Besides, the potentiation is 55.5% (active) in test [24] and 323% (active) in [25].
`c1ccc2oc(N3CCNCC3)nc2c1`: the activation in [1] is 81% (active); in [2] it was 53% (active); in [12], 24.8% (active). The outcome in test [3], in [5], in test [6], in test [7], in test [8] and in test [9] was inactive. Moreover, the call in [10], in test [11], in test [13], in test [15] and in test [16] was inactive. Further, the potentiation was 19% (active) in test [4] and 31.8% (active) in [14].
Regarding `CCN1CCN(Cc2cc(Br)cc(Br)c2O)CC1`, the activation in [1] is 221% (active); in test [2] it was 133% (active); in test [10], 38.5% (active); in test [12], 70.3% (active). Besides, the result in test [3], in test [4], in test [5], in test [6], in test [7] and in [8] was inactive. Moreover, the molecule was classed as inactive in test [9], in [11], in test [13], in test [14], in test [15] and in test [16].
